Inconclusive results are not listed. Activity calls are given as the source filed them. Calls come from the whole dose curve; as a rule, active = well fitted curve in the direction sought with a large enough effect; inconclusive = small, poorly fitted or top-dose-only effect, or another doubt; inactive = no such curve, though single readings can be large; an effect the other way counts as inactive or inconclusive.
Assays:
[1] = molecular target: Rap guanine nucleotide exchange factor 3 (Homo sapiens) (UniProt O95398); experiment: Confirmatory qHTS for antagonist of cAMP-regulated guanine nucleotide exchange factor 3 (EPAC1) (AID 1645880); note: nearly all actives have a fitted effect of over 55% in size; note: potency is the fitted concentration of half-maximal effect
Summary of the method: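 Released BODIPY-GDP fluoresces less than Rap1-bound BODIPY-GDP; the signal is followed at 480/540 nm at 5-min intervals over 30 min, after 5 min at room temperature. Reactions contain 100 nM EPAC1, 250 nM RAP1B-BODIPY-GDP and 50 uM GDP; results are normalized to ATA and DMSO.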

[2] = molecular target: Rap guanine nucleotide exchange factor 3 (Homo sapiens) (UniProt O95398); experiment: Confirmatory qHTS for agonist of cAMP-regulated guanine nucleotide exchange factor 3 (EPAC1) (AID 1645881); note: nearly all actives have a fitted effect of over 75% in size; note: potency is the fitted concentration of half-maximal effect;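 for activation: EPAC1 catalysed release of BODIPY-GDP from Rap1B seen as fluorescence loss; 100% = effect of cAMP agonist control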
[3] = molecular target: Rap guanine nucleotide exchange factor 4 (Homo sapiens) (UniProt Q8WZA2); experiment: Confirmatory qHTS for agonist of cAMP-regulated guanine nucleotide exchange factor 4 (EPAC2) (AID 1645884);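 note: nucleotide exchange releases bodipy-GDP from Rap1 and this lowers its fluorescence; nearly all actives have a fitted effect of over 65% in size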; note: potency is the fitted concentration of half-maximal effect; for activation: % is set by controls: 0 for no effect and ±100 for the full control effect
[4] = molecular target: Rap guanine nucleotide exchange factor 4 (Homo sapiens) (UniProt Q8WZA2); experiment: Confirmatory qHTS for antagonist of cAMP-regulated guanine nucleotide exchange factor 4 (EPAC2) (AID 1645885); note: nearly all actives have a fitted effect of over 25% in size; note: potency is the fitted concentration of half-maximal effect; for activity change, negative = inhibition: % is set by controls: 0 for no effect and ±100 for the full control effect
[5] = molecular target: Rap guanine nucleotide exchange factor 3 (Homo sapiens) (UniProt O95398); experiment: Counterscreen qHTS for antagonist of cAMP-regulated guanine nucleotide exchange factor 3 (EPAC1) (AID 1645888); note: % of control where 0% means no effect
Summary of the method: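 Rap1B-BODIPY-GDP 250 nM + GDP 50 uM; cpds 7-pt, final 9.74 nM–152 uM (activator mode) or from 7.32 nM upwards (inhibitor mode); RT; FI 480/540 nm at 5 and 30 min, then ± cAMP, reread.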

Rap guanine nucleotide exchange factor 4 (Homo sapiens), sequence (Q8WZA2 whole entry, looked up): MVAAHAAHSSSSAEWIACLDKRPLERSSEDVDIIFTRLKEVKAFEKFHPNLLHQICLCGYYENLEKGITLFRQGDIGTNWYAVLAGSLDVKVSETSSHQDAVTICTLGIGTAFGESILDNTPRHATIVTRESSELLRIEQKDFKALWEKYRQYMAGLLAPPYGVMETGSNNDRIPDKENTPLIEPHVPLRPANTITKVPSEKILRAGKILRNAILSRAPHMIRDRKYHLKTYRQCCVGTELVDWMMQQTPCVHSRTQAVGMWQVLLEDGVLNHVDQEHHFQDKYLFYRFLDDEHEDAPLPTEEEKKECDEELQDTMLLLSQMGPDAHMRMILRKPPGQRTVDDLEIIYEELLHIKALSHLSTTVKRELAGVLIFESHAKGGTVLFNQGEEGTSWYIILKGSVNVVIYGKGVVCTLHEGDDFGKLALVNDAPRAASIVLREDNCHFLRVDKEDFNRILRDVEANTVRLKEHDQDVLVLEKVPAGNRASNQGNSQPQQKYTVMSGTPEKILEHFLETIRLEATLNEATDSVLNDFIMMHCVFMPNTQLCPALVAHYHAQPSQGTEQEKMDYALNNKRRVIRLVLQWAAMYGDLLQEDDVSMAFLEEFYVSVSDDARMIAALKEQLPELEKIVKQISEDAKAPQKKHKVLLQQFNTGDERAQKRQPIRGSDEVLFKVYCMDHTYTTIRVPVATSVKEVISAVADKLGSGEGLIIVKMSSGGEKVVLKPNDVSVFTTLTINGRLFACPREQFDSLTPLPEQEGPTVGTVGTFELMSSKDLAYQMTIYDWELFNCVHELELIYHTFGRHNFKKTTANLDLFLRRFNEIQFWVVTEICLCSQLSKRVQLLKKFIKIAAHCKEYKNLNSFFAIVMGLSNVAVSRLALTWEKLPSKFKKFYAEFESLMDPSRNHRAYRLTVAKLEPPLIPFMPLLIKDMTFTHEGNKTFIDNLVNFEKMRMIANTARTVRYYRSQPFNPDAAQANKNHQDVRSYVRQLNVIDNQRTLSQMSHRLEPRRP
Rap guanine nucleotide exchange factor 3 (Homo sapiens), sequence (O95398 whole entry, looked up): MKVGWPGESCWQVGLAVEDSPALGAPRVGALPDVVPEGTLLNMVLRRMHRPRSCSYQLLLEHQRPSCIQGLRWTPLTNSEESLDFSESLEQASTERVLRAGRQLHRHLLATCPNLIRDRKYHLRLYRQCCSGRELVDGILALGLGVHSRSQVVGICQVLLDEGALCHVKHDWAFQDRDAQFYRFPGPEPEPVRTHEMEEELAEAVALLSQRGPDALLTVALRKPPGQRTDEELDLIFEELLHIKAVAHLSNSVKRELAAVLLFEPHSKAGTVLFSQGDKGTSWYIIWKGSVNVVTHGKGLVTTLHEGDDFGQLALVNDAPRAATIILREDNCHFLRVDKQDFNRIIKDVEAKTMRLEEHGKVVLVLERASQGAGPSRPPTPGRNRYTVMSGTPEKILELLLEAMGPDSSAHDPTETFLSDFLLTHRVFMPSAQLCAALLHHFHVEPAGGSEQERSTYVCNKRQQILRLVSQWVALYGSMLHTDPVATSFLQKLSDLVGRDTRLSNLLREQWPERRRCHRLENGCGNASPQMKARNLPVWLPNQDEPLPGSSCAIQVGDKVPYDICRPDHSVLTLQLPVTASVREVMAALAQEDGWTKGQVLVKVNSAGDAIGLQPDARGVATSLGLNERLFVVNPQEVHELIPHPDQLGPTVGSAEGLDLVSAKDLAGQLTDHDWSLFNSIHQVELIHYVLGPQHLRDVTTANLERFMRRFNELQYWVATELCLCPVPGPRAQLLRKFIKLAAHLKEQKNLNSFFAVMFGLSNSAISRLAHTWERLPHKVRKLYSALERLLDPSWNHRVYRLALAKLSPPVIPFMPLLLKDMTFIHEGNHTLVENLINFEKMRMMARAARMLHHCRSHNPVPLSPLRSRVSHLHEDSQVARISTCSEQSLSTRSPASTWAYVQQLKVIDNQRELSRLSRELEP

CC(C)c1ccc(C2NC(=O)c3c(sc4c3CCN(C)C4)N2)cc1 (stereo not given)
inactive: Potency [1] | Potency [2] | Potency [3] | Potency [4] | Potency [5]

COc1ccc(/C=N/NC(=O)c2cccnc2)cc1CN1CCCc2ccccc21
inactive: Potency [1] | Potency [2] | Potency [3] | Potency [4] | Potency [5]

CCOC(=O)c1ccc(NC(=O)Cn2nc(C)c3nn(-c4ccc(Cl)cc4)c(C)c3c2=O)cc1
inactive: Potency [1] | Potency [2] | Potency [3] | Potency [4] | Potency [5]

COc1ccc(C(=O)Nc2ccc(-c3cc4ccccc4oc3=O)c(C)c2)cc1OC
inactive: Potency [1] | Potency [2] | Potency [3] | Potency [4] | Potency [5]

CCOC(=O)COc1ccc(Br)cc1/C=C\c1[nH]c(=O)[nH]c(=O)c1[N+](=O)[O-]
active: Potency [1] 20 µM
inactive: Potency [2] | activation [3] 4.81% [at 17.1 µM, percent relative to cAMP agonist control] | Potency [4] | activity change, negative = inhibition [5] -24.7% [at 30.8 µM]

CCN(CC)c1ccc(Nc2nc(-c3cccnc3)cs2)cc1
inactive: Potency [1] | Potency [2] | Potency [3] | Potency [4] | Potency [5]

CC(C)OC(=O)/C(=C/c1ccc2c(c1)c1ccccc1n2C)NC(=O)c1ccccc1
inactive: Potency [1] | Potency [2] | Potency [3] | Potency [4] | Potency [5]

COc1cc2cnc(-c3ccccc3)c(C(=O)c3ccc(F)cc3)c2cc1OC
inactive: Potency [1] | Potency [2] | activation [3] 4.26% [at 17.1 µM, percent relative to cAMP agonist control] | Potency [4] | activity change, negative = inhibition [5] -6.2% [at 30.8 µM]

Cc1ccc(C2CC(=O)Oc3cc(C)cc(C)c32)cc1 (stereo not given)
inactive: Potency [1] | Potency [2] | Potency [3] | Potency [4] | Potency [5]

O=C(Nc1ccccc1C(F)(F)F)N1CCC(CN2CCc3ccccc3C2)CC1
inactive: Potency [1] | Potency [2] | Potency [3] | Potency [4] | Potency [5]

Cc1ccc(S(=O)(=O)N2CCC(C(=O)Nc3ccccc3N3CCCCC3)CC2)cc1C
inactive: Potency [1] | Potency [2] | Potency [3] | Potency [4] | Potency [5]

CN(c1ccc(C(=O)NCc2ccc3c(c2)OCO3)cc1)S(=O)(=O)c1ccccc1
inactive: Potency [1] | Potency [2] | Potency [3] | Potency [4] | Potency [5]

CC(C)CC1C(=O)N(Cc2cn(CCC3OCCO3)nn2)CCS(=O)(=O)N1Cc1ccc(-c2ccc(F)cc2)cc1 (stereo not given)
inactive: Potency [1] | Potency [2] | activation [3] 7.64% [at 17.1 µM, percent relative to cAMP agonist control] | activity change, negative = inhibition [5] -16% [at 30.8 µM]
active: Potency [4] 4.26 µM

Oc1ccc(Br)cc1C=Nc1cccn2cc(-c3ccccc3)nc12
inactive: Potency [2] | Potency [3] | Potency [5]
active: Potency [1] 84.9 µM | Potency [4] 75.7 µM

Cc1cccc(C)c1Nc1c(-c2ccccc2F)nc2cccc(C)n12
inactive: Potency [2] | Potency [3] | Potency [4] | Potency [5]
active: Potency [1] 75.7 µM

Cc1ccc(C(=O)Nc2ccc(N3CCOCC3)c3nonc23)cc1[N+](=O)[O-]
active: Potency [1] 47.8 µM
inactive: Potency [2] | Potency [3] | Potency [4] | Potency [5]

Cc1c(NC(=O)/C=C/c2cn(-c3ccccc3)nc2-c2ccccc2)c(=O)n(-c2ccccc2)n1C
inactive: Potency [1] | Potency [2] | activation [3] 0% [at 17.1 µM, percent relative to cAMP agonist control] | Potency [4] | activity change, negative = inhibition [5] -4.59% [at 30.8 µM]

CC(C)N1CCc2c(sc(NC(=O)c3ccc(S(=O)(=O)N4CCCCC4C)cc3)c2C(N)=O)C1 (stereo not given)
inactive: Potency [2] | activation [3] 4.64% [at 17.1 µM, percent relative to cAMP agonist control] | Potency [4] | activity change, negative = inhibition [5] 3.44% [at 30.8 µM]
active: Potency [1] 89.1 µM

CCOC(=O)c1ccccc1NC(=O)c1c(-c2ccccc2)noc1C
inactive: Potency [1] | Potency [2] | Potency [3] | Potency [4] | Potency [5]

COC(=O)CNc1cc(S(=O)(=O)N2CCCCC2)ccc1Oc1cccc(C)c1
inactive: Potency [1] | Potency [2] | Potency [3] | Potency [4] | Potency [5]

COc1ccc(C(C#N)N2N=C(C)CC2c2ccccc2)cc1 (stereo not given)
inactive: Potency [1] | Potency [2] | Potency [3] | Potency [5]
active: Potency [4] 47.8 µM

CCCNC(=O)c1ccc2c(=O)c(O)c(-c3ccsc3)[nH]c2c1
inactive: Potency [1] | Potency [2] | activation [3] -5.87% [at 17.1 µM, percent relative to cAMP agonist control] | Potency [4] | activity change, negative = inhibition [5] -0.0367% [at 30.8 µM]

Cc1ccc(CNC(=O)C(=O)NCCC2CCCCN2S(=O)(=O)c2cccs2)cc1 (stereo not given)
inactive: Potency [1] | Potency [2] | activation [3] -1.43% [at 17.1 µM, percent relative to cAMP agonist control] | Potency [4] | activity change, negative = inhibition [5] -26.3% [at 30.8 µM]

Cc1ccc(O)c(N=Cc2cc(Cc3ccccc3)cc([N+](=O)[O-])c2O)c1
active: Potency [1] 33.8 µM | Potency [4] 47.8 µM
inactive: Potency [2] | Potency [3] | Potency [5]

CC(=O)NC(c1ccccc1)c1cc(Cl)c2cccnc2c1O (stereo not given)
inactive: Potency [1] | Potency [2] | Potency [3] | Potency [4] | Potency [5]

N#C/C(=C/c1ccc(N2CCOCC2)o1)C(=O)Nc1ccccc1
active: Potency [2] 112 µM | Potency [3] 100 µM | Potency [4] 75.7 µM
inactive: Potency [1] | Potency [5]

OC(c1ccc(Cl)c(Cl)c1)c1ncc(-c2ccc(Cl)cc2)[nH]1 (stereo not given)
inactive: Potency [1] | Potency [2] | activation [3] -3.18% [at 17.1 µM, percent relative to cAMP agonist control] | Potency [4] | activity change, negative = inhibition [5] -2.17% [at 30.8 µM]

CCCc1cc(C(=O)Nc2ccccc2SC)no1
inactive: Potency [1] | Potency [2] | Potency [3] | Potency [4] | Potency [5]

Nc1ccc2c3c(cccc13)-c1ccccc1-2
inactive: Potency [1] | Potency [4] | Potency [5]
active: Potency [2] 100 µM | Potency [3] 100 µM

CCn1c(C)nc2cc(C(=O)N/N=C(\C)c3ccccc3O)ccc21
active: Potency [1] 7.08 µM
inactive: Potency [2] | activation [3] 0.106% [at 17.1 µM, percent relative to cAMP agonist control] | Potency [4] | activity change, negative = inhibition [5] -28% [at 30.8 µM]

Cc1cc(Cl)ccc1-n1c(CCC(=O)O)ccc1-c1cccs1
inactive: Potency [1] | Potency [2] | Potency [3] | Potency [4] | Potency [5]

CNC[C@H]1Oc2ccc(NC(=O)Nc3ccccc3)cc2CC(=O)N([C@H](C)CO)C[C@H]1C
inactive: Potency [1] | Potency [2] | Potency [3] | Potency [4] | Potency [5]

CCOc1ccc(N2CC(c3nc4ccccc4n3Cc3cccc(Cl)c3)CC2=O)cc1 (stereo not given)
inactive: Potency [1] | Potency [2] | Potency [3] | Potency [4] | Potency [5]

CC1=CC2=NC(=O)/C(=C\c3cccn3CCOc3ccc(C)c(C)c3)C(=N)N2O1
inactive: Potency [1] | Potency [2] | Potency [3] | Potency [4] | Potency [5]

CC(=Cc1ccccc1)C=C1SC(=S)N(CCCC(=O)Nc2ccc(C(=O)O)c(O)c2)C1=O
inactive: Potency [2] | Potency [3] | Potency [4] | Potency [5]
active: Potency [1] 37.9 µM

COCOCCn1cc(CN2CCS(=O)(=O)N(Cc3ccc(-c4ccc(C)cc4)cc3)C(CC(C)C)C2=O)nn1 (stereo not given)
inactive: Potency [1] | Potency [2] | activation [3] 9.16% [at 17.1 µM, percent relative to cAMP agonist control] | Potency [4] | activity change, negative = inhibition [5] 15.6% [at 30.8 µM]

Cc1c(C(=O)OCC(=O)N2CCCC2=O)oc2ccccc12
inactive: Potency [1] | Potency [2] | Potency [3] | Potency [4] | Potency [5]

Nc1ncnc2c1ncn2[C@@H]1O[C@H](C(=O)N[C@H]2c3ccccc3C[C@H]2OC=O)[C@@H](O)[C@H]1O
inactive: Potency [1] | Potency [2] | Potency [3] | Potency [4] | Potency [5]

COc1ccc(C2NC(=O)N(C)C3=C2C(=O)N(c2cccc(Cl)c2)C3)cc1 (stereo not given)
inactive: Potency [1] | Potency [2] | Potency [3] | Potency [4] | Potency [5]

O=C(Cc1c(Cl)cccc1Cl)Nc1ccncc1
inactive: Potency [1] | Potency [2] | activation [3] 13.7% [at 17.1 µM, percent relative to cAMP agonist control] | Potency [4] | activity change, negative = inhibition [5] 2.85% [at 30.8 µM]

O=c1[nH]c([N+](=O)[O-])nn1C(c1ccccc1)c1ccccc1
active: Potency [4] 26.9 µM
inactive: Potency [1] | Potency [2] | Potency [3] | Potency [5]

COc1ccc(-c2nn(-c3ccccc3)cc2/C=N/n2cnnc2)cc1OC
inactive: Potency [1] | Potency [2] | Potency [3] | Potency [4] | Potency [5]

O=C(O)c1[nH]c2ccccc2c1C(c1cc(Br)ccc1O)c1c(C(=O)O)[nH]c2ccccc12
inactive: Potency [2] | activation [3] 11.5% [at 17.1 µM, percent relative to cAMP agonist control] | Potency [4] | activity change, negative = inhibition [5] -16.3% [at 30.8 µM]
active: Potency [1] 39.8 µM

C(=C\c1ccccc1)/CN1CCN(C(c2cc3ccccc3o2)c2nnnn2C2CCCC2)CC1 (stereo not given)
inactive: Potency [1] | Potency [2] | activation [3] 0% [at 17.1 µM, percent relative to cAMP agonist control] | Potency [4] | activity change, negative = inhibition [5] 19.5% [at 30.8 µM]

CCCc1cc(C(=O)Nc2ccccc2C(=O)OC)no1
inactive: Potency [1] | Potency [2] | Potency [3] | Potency [4] | Potency [5]

COC(=O)c1[nH]c2cc(C)ccc2c1NC(=O)CN1CCCc2ccccc21
inactive: Potency [1] | Potency [2] | Potency [3] | Potency [4] | Potency [5]

CCOc1ccc(C2=CC(c3cccc(Br)c3)n3c(nc4ccccc43)N2)cc1Cl (stereo not given)
inactive: Potency [1] | Potency [2] | Potency [3] | Potency [4] | Potency [5]

CC1=C(C(=O)OC2CCCC2)C(c2c(Cl)cccc2Cl)CC(=O)N1 (stereo not given)
inactive: Potency [1] | Potency [2] | Potency [3] | Potency [4] | Potency [5]

CCc1ccc(Nc2n[n+](-c3ccccc3)c(-c3cc(OC)c(OC)cc3Br)s2)cc1
inactive: Potency [1] | Potency [2] | Potency [3] | Potency [4] | Potency [5]

Source: PubChem BioAssay (NCATS)
